Experimental data from publication PMC7862700, “An all-to-all approach to the identification of sequence-specific readers for epigenetic DNA modifications on cytosine”.

What was measured:
Assay in all cases: DAPPL (digital affinity profiling via proximity ligation, sequencing); 10 mM Tris-HCl pH 7.5, 50 mM NaCl, 1 mM DTT, 4% glycerol, room temperature, 30 min; GST-TFs on glutathione beads, 16-mer random dsDNA library, 0.1% formaldehyde crosslink after washing; high values mean tight binding
Conditions in all cases: protein: recombinant; tags: N-terminal GST; dsDNA, one strand shown
ERF = target: T1, ERF (Homo sapiens, UniProt P50548 1-548)
T1 sequence: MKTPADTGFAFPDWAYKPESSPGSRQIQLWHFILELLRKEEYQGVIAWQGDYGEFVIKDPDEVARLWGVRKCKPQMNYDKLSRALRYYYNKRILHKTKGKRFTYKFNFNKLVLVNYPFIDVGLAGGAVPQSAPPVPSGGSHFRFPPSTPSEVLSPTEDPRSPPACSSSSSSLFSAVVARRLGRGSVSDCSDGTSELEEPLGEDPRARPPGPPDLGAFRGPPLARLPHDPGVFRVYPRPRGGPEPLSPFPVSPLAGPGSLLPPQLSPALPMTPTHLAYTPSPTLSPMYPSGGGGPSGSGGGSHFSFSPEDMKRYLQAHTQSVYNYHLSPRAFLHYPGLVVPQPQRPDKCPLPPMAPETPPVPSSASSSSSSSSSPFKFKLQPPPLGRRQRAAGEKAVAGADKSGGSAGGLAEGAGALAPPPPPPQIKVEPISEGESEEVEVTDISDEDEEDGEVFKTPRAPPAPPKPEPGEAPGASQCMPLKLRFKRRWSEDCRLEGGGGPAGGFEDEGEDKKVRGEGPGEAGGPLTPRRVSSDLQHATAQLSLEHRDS
In short: (§1)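 Yeast served to express human transcription factors as GST fusions, which were then captured on glutathione beads and labelled with DNA barcodes. Pooled with a tag-only sample, they were incubated with 200 nmole of a 16-mer random double-stranded DNA library for 30 min at room temperature in Tris/NaCl/DTT/glycerol buffer, washed, crosslinked with 0.1% formaldehyde, ligated by proximity, amplified by PCR and sequenced. Dividing each hexamer's read frequency for a factor by its frequency for the tag-only sample gives the binding signal.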

ETV3L = target: T2, ETV3L (Homo sapiens, UniProt Q6ZN32 1-361)
T2 sequence: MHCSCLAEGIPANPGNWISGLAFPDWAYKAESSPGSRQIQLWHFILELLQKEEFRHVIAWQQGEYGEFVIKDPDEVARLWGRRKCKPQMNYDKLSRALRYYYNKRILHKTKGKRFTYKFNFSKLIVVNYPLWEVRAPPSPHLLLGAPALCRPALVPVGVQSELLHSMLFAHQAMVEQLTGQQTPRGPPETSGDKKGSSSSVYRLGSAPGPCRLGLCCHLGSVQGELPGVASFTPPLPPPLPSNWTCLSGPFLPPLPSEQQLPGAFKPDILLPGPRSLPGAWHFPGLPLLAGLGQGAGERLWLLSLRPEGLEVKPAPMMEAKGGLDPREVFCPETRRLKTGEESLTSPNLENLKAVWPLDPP
In short: as §1

ETS2 = target: T3, ETS2 (Homo sapiens, UniProt P15036 1-469)
T3 sequence: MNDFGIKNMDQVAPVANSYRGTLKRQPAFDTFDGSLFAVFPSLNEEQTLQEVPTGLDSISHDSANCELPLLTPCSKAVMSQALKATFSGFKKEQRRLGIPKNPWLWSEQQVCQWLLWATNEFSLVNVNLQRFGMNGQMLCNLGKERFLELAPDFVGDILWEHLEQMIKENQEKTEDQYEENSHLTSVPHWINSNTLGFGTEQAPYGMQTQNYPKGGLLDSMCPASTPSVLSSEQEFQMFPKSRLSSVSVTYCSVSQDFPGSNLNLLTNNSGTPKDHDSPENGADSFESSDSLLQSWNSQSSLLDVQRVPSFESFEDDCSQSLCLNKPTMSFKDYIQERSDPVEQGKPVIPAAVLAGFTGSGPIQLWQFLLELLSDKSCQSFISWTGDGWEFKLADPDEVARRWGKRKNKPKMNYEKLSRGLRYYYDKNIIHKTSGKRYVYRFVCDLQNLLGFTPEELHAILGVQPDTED
In short: as §1

SPDEF = target: T4, SPDEF (Homo sapiens, UniProt O95238 1-335)
T4 sequence: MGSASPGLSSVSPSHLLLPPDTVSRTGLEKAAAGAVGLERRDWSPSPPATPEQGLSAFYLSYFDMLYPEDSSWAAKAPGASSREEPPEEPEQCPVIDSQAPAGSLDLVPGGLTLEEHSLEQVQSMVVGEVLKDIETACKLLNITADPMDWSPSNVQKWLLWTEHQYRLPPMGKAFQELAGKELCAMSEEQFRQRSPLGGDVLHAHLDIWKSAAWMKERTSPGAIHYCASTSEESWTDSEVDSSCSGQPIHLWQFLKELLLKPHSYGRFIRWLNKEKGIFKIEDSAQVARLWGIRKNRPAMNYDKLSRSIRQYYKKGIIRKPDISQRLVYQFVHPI
In short: as §1

ETV7 = target: T5, ETV7 (Homo sapiens, UniProt Q9Y603 1-341)
T5 sequence: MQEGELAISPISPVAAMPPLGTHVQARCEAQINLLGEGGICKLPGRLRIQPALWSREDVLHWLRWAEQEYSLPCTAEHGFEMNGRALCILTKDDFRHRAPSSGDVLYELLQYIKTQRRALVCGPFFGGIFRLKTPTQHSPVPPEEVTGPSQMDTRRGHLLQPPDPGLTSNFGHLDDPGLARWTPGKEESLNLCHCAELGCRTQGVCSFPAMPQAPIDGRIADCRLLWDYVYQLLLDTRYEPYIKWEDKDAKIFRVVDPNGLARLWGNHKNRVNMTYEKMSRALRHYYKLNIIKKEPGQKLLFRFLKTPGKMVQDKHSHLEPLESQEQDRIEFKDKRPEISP
In short: as §1

ELF5 = target: T6, ELF5 (Homo sapiens, UniProt Q9UKW6-2 1-255)
T6 sequence: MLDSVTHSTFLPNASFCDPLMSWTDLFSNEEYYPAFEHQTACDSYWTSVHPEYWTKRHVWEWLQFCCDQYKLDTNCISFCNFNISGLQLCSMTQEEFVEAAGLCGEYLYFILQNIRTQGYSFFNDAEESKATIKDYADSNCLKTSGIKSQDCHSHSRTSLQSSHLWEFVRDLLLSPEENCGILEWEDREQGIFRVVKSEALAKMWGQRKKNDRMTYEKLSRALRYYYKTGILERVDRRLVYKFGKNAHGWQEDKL
In short: as §1

ETV3 = target: T7, ETV3 (Homo sapiens, UniProt P41162-2 1-143)
T7 sequence: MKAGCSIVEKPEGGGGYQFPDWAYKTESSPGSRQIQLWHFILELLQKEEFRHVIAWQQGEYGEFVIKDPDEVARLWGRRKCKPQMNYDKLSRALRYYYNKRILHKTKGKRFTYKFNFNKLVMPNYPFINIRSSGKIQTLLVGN
In short: as §1

ETV6 = ETV6 (Homo sapiens, UniProt P41212 1-452)
In short: as §1

Sequence of ETV6 (P41212 whole entry): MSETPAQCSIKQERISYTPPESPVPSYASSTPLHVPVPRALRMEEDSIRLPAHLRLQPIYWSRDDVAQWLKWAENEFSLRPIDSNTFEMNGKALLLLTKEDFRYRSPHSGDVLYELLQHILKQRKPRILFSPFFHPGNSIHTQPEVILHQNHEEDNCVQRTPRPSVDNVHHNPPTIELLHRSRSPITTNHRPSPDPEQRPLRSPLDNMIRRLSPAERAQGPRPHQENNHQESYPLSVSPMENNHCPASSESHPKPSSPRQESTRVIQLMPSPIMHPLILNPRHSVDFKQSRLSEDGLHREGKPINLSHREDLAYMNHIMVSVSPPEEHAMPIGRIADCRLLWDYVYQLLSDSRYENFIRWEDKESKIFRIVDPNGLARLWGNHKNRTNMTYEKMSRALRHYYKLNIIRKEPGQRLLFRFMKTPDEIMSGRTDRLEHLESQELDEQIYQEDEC

| Sequence | binding signal (ERF) | binding signal (ETV3L) | binding signal (ETS2) | binding signal (SPDEF) | binding signal (ETV7) | binding signal (ELF5) | binding signal (ETV3) | binding signal (ETV6) |
| --- | --- | --- | --- | --- | --- | --- | --- | --- |
| CGTTTC | 1.74 fold enrichment (6-mer frequency, TF over GST control) | 1.64 fold enrichment (6-mer frequency, TF over GST control) | 1.74 fold enrichment (6-mer frequency, TF over GST control) | 1.75 fold enrichment (6-mer frequency, TF over GST control) | 1.98 fold enrichment (6-mer frequency, TF over GST control) | 2.04 fold enrichment (6-mer frequency, TF over GST control) | 1.83 fold enrichment (6-mer frequency, TF over GST control) | 1.95 fold enrichment (6-mer frequency, TF over GST control) |
| TAACCT | 1.35 fold enrichment (6-mer frequency, TF over GST control) | 1.28 fold enrichment (6-mer frequency, TF over GST control) | 1.31 fold enrichment (6-mer frequency, TF over GST control) | 1.23 fold enrichment (6-mer frequency, TF over GST control) | 1.26 fold enrichment (6-mer frequency, TF over GST control) | 1.29 fold enrichment (6-mer frequency, TF over GST control) | 1.31 fold enrichment (6-mer frequency, TF over GST control) | 1.23 fold enrichment (6-mer frequency, TF over GST control) |
| ATTGCA | 1.23 fold enrichment (6-mer frequency, TF over GST control) | 1.19 fold enrichment (6-mer frequency, TF over GST control) | 1.15 fold enrichment (6-mer frequency, TF over GST control) | 1.18 fold enrichment (6-mer frequency, TF over GST control) | 1.17 fold enrichment (6-mer frequency, TF over GST control) | 1.16 fold enrichment (6-mer frequency, TF over GST control) | 1.09 fold enrichment (6-mer frequency, TF over GST control) | 1.21 fold enrichment (6-mer frequency, TF over GST control) |
| TTGATG | 1.66 fold enrichment (6-mer frequency, TF over GST control) | 1.59 fold enrichment (6-mer frequency, TF over GST control) | 1.58 fold enrichment (6-mer frequency, TF over GST control) | 1.51 fold enrichment (6-mer frequency, TF over GST control) | 1.45 fold enrichment (6-mer frequency, TF over GST control) | 1.6 fold enrichment (6-mer frequency, TF over GST control) | 1.43 fold enrichment (6-mer frequency, TF over GST control) | 1.57 fold enrichment (6-mer frequency, TF over GST control) |
| ATCCTC | 1.34 fold enrichment (6-mer frequency, TF over GST control) | 1.53 fold enrichment (6-mer frequency, TF over GST control) | 1.41 fold enrichment (6-mer frequency, TF over GST control) | 1.56 fold enrichment (6-mer frequency, TF over GST control) | 1.46 fold enrichment (6-mer frequency, TF over GST control) | 1.95 fold enrichment (6-mer frequency, TF over GST control) | 1.51 fold enrichment (6-mer frequency, TF over GST control) | 1.37 fold enrichment (6-mer frequency, TF over GST control) |
| ATCGAC | 1.1 fold enrichment (6-mer frequency, TF over GST control) | 1.21 fold enrichment (6-mer frequency, TF over GST control) | 1.1 fold enrichment (6-mer frequency, TF over GST control) | 1.06 fold enrichment (6-mer frequency, TF over GST control) | 1.28 fold enrichment (6-mer frequency, TF over GST control) | 1.09 fold enrichment (6-mer frequency, TF over GST control) | 1.25 fold enrichment (6-mer frequency, TF over GST control) | 1.21 fold enrichment (6-mer frequency, TF over GST control) |
| TCCCCC | 1.45 fold enrichment (6-mer frequency, TF over GST control) | 1.43 fold enrichment (6-mer frequency, TF over GST control) | 1.42 fold enrichment (6-mer frequency, TF over GST control) | 1.35 fold enrichment (6-mer frequency, TF over GST control) | 1.52 fold enrichment (6-mer frequency, TF over GST control) | 1.7 fold enrichment (6-mer frequency, TF over GST control) | 1.51 fold enrichment (6-mer frequency, TF over GST control) | 1.56 fold enrichment (6-mer frequency, TF over GST control) |
| CTATTT | 1.63 fold enrichment (6-mer frequency, TF over GST control) | 1.82 fold enrichment (6-mer frequency, TF over GST control) | 1.71 fold enrichment (6-mer frequency, TF over GST control) | 1.57 fold enrichment (6-mer frequency, TF over GST control) | 1.66 fold enrichment (6-mer frequency, TF over GST control) | 1.72 fold enrichment (6-mer frequency, TF over GST control) | 1.63 fold enrichment (6-mer frequency, TF over GST control) | 1.9 fold enrichment (6-mer frequency, TF over GST control) |
| TTTTGG | 1.47 fold enrichment (6-mer frequency, TF over GST control) | 1.48 fold enrichment (6-mer frequency, TF over GST control) | 1.55 fold enrichment (6-mer frequency, TF over GST control) | 1.36 fold enrichment (6-mer frequency, TF over GST control) | 1.43 fold enrichment (6-mer frequency, TF over GST control) | 1.34 fold enrichment (6-mer frequency, TF over GST control) | 1.36 fold enrichment (6-mer frequency, TF over GST control) | 1.42 fold enrichment (6-mer frequency, TF over GST control) |
